# Shown are actives, neighbours in structure and some others; about 2.8% of the full set was active somewhere.
# PAX8 inh HTS = inhibitors of PAX8-driven TPO luciferase reporter, primary screen, RMG-I cells, single concentration; inhibition, % at 12.6 µM; hit rate 1.2% among 360,000; SteadyGlo, 24 h;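 active = mean replicate inhibition at least 60% with every replicate also reaching 60%; inconclusive = only one of the two criteria is met; inactive = mean below 60% and not all replicates reaching 60%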;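 note: luciferase light reporting Pax8 driven TPO promoter activity; plate controls were median of neutral control wells for no effect and mitoxantrone controls for full effect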
# HIV Env fusion = inhibitors of HIV-1 Env-driven cell-cell fusion, primary screen, HeLa-JRFL effector, CEM21 target cells, luciferase. inhibition, % at 12.3 µM. hit rate 1.1% among 360,000. AID 651610, 2012;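 active = mean replicate inhibition score of at least 50 and every replicate individually at or above 50; inconclusive = only one of the two criteria met; inactive = mean below 50 and not all replicates reaching 50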;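 note: 0% = plate neutral controls and 100% = maraviroc near 300 nM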
# EBV LMP1 NFkB = EBV LMP1-driven NF-kappaB luciferase reporter inhibitors, primary screen, cell-based, luminescence, single point. hit rate 0.69% among 350,000. LMP1-induced NF-kappaB luciferase reporter cells. inhibition, % at 12.5 µM. AID 504558, 2011; in the data active = inhibition above about 41%; inconclusive = no clear call, values can overlap the other calls;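 note: 0% = neutral control wells and 100% = reference inhibitor control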
# N-glyco inh = increase of ERlucT glycosylation luciferase signal, primary screen, N-linked glycosylation inhibitor project, D54 ERlucT cells, luminescence, set 2. D54 ERlucT glycosylation luciferase reporter, 24 h; percent of 100 nM tunicamycin response. reporter increase, % at 12.5 µM. AID 588692, 2011. hit rate 0.23% among 360,000;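 active = mean luciferase reporter signal, scaled so untreated is 0 and the glycosylation-blocking control 100, at or above a set limit in every replicate; inconclusive = mean reaches the limit but not every replicate does; inactive = mean below the limit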;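 note: luciferase carries N-glycosylation sites so blocking glycosylation raises the light; 0% = median of neutral control wells and 100% = median of 100 nM tunicamycin wells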
# Shn3 inh set2 = reduction of Shn3 3'UTR firefly luciferase signal, primary screen, Schnurri-3 inhibitor project, cell-based, Clone20 osteoblasts, set 2. Clone20 osteoblast Shn3 3'UTR firefly luciferase, 24 h. inhibition, % at 12.5 µM. hit rate 0.52% among 360,000;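 active = mean inhibition of at least 75% with every replicate also reaching 75%; inconclusive = mean inhibition at least 75% but some replicate below; inactive = mean inhibition below 75%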;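 note: 0% = median of neutral control wells and 100% = pilot-screen positive control compound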
# NSD2 inh = NSD2 histone methyltransferase inhibitors, primary screen, biochemical, AlphaScreen, single concentration, set 2; Histone-lysine N-methyltransferase NSD2 (Homo sapiens), O96028; NSD2 peptide methylation, 120 min; inhibition, % at 12.5 µM; hit rate 0.54% among 310,000; AID 743445, 2014; in the data active = inhibition above about 50%
# Target sequence (O96028 whole entry, looked up): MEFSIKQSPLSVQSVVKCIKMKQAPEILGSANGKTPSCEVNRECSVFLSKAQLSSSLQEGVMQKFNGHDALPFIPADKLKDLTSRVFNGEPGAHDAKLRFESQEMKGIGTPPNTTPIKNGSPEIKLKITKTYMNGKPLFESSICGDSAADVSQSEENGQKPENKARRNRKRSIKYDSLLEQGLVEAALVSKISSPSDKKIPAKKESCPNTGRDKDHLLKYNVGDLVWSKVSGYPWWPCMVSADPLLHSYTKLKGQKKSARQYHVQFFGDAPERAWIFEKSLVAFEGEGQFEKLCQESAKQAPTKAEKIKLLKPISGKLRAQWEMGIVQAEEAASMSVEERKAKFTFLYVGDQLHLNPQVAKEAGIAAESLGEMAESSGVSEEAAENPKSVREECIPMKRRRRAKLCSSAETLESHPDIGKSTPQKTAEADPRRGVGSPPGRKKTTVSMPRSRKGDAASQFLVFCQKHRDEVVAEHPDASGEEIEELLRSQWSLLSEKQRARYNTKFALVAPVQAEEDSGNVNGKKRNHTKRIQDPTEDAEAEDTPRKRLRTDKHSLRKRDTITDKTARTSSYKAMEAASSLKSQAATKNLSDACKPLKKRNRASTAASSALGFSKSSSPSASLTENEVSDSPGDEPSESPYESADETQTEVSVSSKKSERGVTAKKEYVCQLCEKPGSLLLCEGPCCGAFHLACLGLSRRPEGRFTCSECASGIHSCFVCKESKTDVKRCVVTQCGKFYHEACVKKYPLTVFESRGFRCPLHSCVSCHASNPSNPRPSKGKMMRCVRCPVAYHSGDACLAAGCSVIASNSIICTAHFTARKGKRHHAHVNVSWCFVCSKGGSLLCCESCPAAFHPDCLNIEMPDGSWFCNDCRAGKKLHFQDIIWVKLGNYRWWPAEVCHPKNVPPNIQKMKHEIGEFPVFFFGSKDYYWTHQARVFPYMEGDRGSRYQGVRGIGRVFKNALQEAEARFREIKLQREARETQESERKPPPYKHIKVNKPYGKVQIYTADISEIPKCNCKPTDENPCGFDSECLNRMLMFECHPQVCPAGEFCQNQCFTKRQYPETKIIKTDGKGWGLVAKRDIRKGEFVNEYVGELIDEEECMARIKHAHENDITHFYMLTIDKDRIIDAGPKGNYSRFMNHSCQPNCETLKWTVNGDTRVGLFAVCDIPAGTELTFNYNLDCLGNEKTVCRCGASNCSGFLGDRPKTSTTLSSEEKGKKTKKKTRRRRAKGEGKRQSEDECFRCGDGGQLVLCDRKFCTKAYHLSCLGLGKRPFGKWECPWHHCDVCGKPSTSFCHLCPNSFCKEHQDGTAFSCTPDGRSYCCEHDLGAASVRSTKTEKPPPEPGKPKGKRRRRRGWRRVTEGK
# Active calls of the source: *; ? = inconclusive; . = no result given; ! = repeats disagree; [ ] = another dose, or the depositor's remark.
SMILES,PAX8 inh HTS,HIV Env fusion,EBV LMP1 NFkB,N-glyco inh,Shn3 inh set2,NSD2 inh
O=C(Nc1cccc(OC(F)(F)F)c1)C1Cc2c(-c3ccccc3Oc3ccccc3)ccnc2O1 (stereo not drawn),20.2,59.2*,.,-5.7,40.7,-1.0
CN1C(=O)c2cc(NC(=O)C3CCC3)ccc2OC[C@@H]2O[C@@H](CC(=O)NCC3CCCCC3)CC[C@H]21,13.4,.,.,.,.,.
NS(=O)(=O)c1ccc(NC(=O)c2cccc3ccccc23)cc1,13.8,10.1,4.2,-0.1,0.2,-1.1
C[C@@H]1CCCCO[C@@H](CN(C)S(=O)(=O)c2ccc(F)cc2)[C@@H](C)CN([C@H](C)CO)C(=O)c2cc(NC(=O)CCC(F)(F)F)ccc2O1,-4.5,-8.1[16.7 µM],.,.,.,.
Cc1cc(C(=O)COC(=O)c2ccccc2O)c(C)n1CC1CCCO1 (stereo not drawn),81.3*,?,86.7*,-24.5,82.6,-18.4
COc1ccc(S(=O)(=O)N(C)C[C@H]2OCCCC[C@@H](C)Oc3ccc(NC(=O)C4CCCCC4)cc3C(=O)N([C@@H](C)CO)C[C@H]2C)cc1,-5.6,-27.2[16.7 µM],.,.,.,.
O=C1C(SCCO)=C(SCCO)C(=O)c2ccccc21,114.1*,-193.5,59.0*,-17.3,92.5*,.
CC1(C)N=C(N)N=C(N)N1CCCCc1ccccc1,72.6*,74.5*,22.3,-11.4,57.9,-3.8
C[C@H](C(=O)N(C)C[C@@H]1OCc2ccccc2-c2ccccc2C(=O)N([C@H](C)CO)C[C@@H]1C)c1ccccc1,8.5,57.4*[16.7 µM],.,.,.,.
CC(C)N=C(N)N=C(N)Nc1ccc(Cl)cc1,-11.3,.,-0.4,-0.3,90.8*,.
Cc1cc(C(=O)COC(=O)c2ccccc2O)c(C)n1Cc1cccs1,.,-127.4,87.2*,-19.9,91.2*,-1.4
O=C(C[C@H]1CC[C@@H]2[C@H](COC[C@@H](O)CN2C(=O)Nc2ccc(Cl)c(Cl)c2)O1)NCc1ccccc1,16.2,.,.,.,.,.
COc1ccc(/C=C/C(=O)NC(=S)NNC(=O)c2cccnc2)cc1,0.1,5.1,-8.2,4.5,-5.4,-5.6
CCNC(=O)C1(C)CCN(C(=O)c2ccccc2F)C1 (stereo not drawn),96.0*,-10.4,.,2.9,-3.8,-0.6
C[C@H]1CN([C@@H](C)CO)C(=O)c2c(c3ccccc3n2C)-c2ccccc2CO[C@@H]1CN(C)Cc1ccccc1C(F)(F)F,36.3,.,.,.,.,.
COc1ccc(N2N=NN(C(C)C)C2=C(Cl)c2nnnn2-c2ccc(OC)cc2)cc1,.,-11.5,85.0*,2.5,-20.4,-0.1
NC(=O)c1sc2nccc(Nc3ccccc3)c2c1N,.,93.2*,65.3*,-9.4,-7.6,42.6
CC1CCCCN1c1ncnc(N)c1[N+](=O)[O-] (stereo not drawn),-31.1,15.9,22.2,-11.9,14.2,-1.8
Cc1noc(C)c1NC(=O)Nc1ccc2c(c1)C(=O)N([C@@H](C)CO)C[C@@H](C)[C@@H](CN(C)C(=O)c1ccccc1)OCCCC[C@@H](C)O2,-6.0,-1.6[16.7 µM],.,.,.,.
O=C(c1ccccc1)C(CCC(CN1CCOCC1)C(=O)c1ccccc1)CN1CCOCC1 (stereo not drawn),.,.,50.1*,-19.1,97.1*,0.4
CCc1ccc(NC(=S)N2CCC(NC(=O)C3CCCCC3)CC2)cc1,-3.0,-5.9,-11.1,0.2,6.7,2.4
C[C@H](C(=O)N(C)C[C@H]1OCc2ccccc2-c2ccccc2C(=O)N([C@@H](C)CO)C[C@H]1C)c1ccccc1,13.2,21.5[16.7 µM],.,.,.,.
CC1=NN(C(N)=S)C(=O)C1N=Nc1cccc(C(=O)O)c1 (stereo not drawn),20.7,27.2,48.8*,-2.6,14.6,2.0
O=C(N/N=C/c1cccnc1)c1cccc(Br)c1,-0.2,5.6,11.5,0.0,-15.3,-0.2
CCCC(=O)Nc1ccc2c(c1)OC[C@@H](C)N(CCC(F)(F)F)C[C@H](C)[C@@H](OC)CN(C)C2=O,3.7,-17.4[16.7 µM],.,.,.,.
SMILES,PAX8 inh HTS,HIV Env fusion,EBV LMP1 NFkB,N-glyco inh,Shn3 inh set2,NSD2 inh
CO[C@@H]1CN(C)C(=O)c2cc(NS(C)(=O)=O)ccc2OC[C@H](C)N(CC2CCOCC2)C[C@@H]1C,-11.4,-3.8[16.7 µM],.,.,.,.
CCOc1ccccc1/C=N/NC(=O)c1c(C)nc2ccc(Br)cn12,8.4,18.9,-5.5,0.4,18.8,16.2
COc1ccc(CNC(=O)C[C@@H]2CC[C@@H](NC(=O)c3ccc4c(c3)OCO4)[C@H](CO)O2)cc1,4.7,8.9[16.7 µM],.,.,.,.
CCNC(=O)C[C@H]1CC[C@H]2[C@@H](COC[C@H](O)CN2C(=O)Nc2ccc3c(c2)OCO3)O1,-18.0,.,.,.,.,.
O=C(COC(=O)c1cc([N+](=O)[O-])ccc1N1CCOCC1)Nc1ccc(Cl)cn1,61.4*,-164.5,-26.7,0.3,-18.0,30.4
Cc1noc(C)c1NC(=O)Nc1ccc2c(c1)C(=O)N([C@H](C)CO)C[C@H](C)[C@@H](CN(C)C(=O)Nc1cccc3ccccc13)OCCCC[C@@H](C)O2,-25.7,0.0[16.7 µM],.,.,.,.
COc1ccc(S(=O)(=O)N2CCN(C(=O)c3cc(-c4ccc(Br)cc4)n[nH]3)CC2)cc1OC,50.9,27.0,17.5,11.2,90.6*,-4.7
O=C(NCC(=O)N1CCN(c2ncccn2)CC1)c1ccccc1OC(F)F,6.3,85.5*,0.3,-0.9,-19.6,.
CC(=NNC(=S)N1CCCCC1)c1ccccn1,20.8,33.5,57.0*,-9.9,?,31.8
O=C(Nc1ccc2cn[nH]c2c1)c1c(Cl)cccc1Cl,14.2,-21.5,-0.5,-1.1,13.6,16.1
CO[C@@H](CN(C)S(=O)(=O)c1ccc(Cl)cc1)[C@@H](C)CN([C@H](C)CO)S(=O)(=O)c1cccc(Cl)c1,1.1,63.6*[16.7 µM],.,.,.,.
Cc1ccc(S(=O)(=O)Nc2ccc3c(c2)C(=O)N([C@@H](C)CO)C[C@H](C)[C@H](CN(C)C(=O)CCC(F)(F)F)OCCCC[C@@H](C)O3)cc1,-14.3,-39.4[16.7 µM],.,.,.,.
CC(=O)Nc1ccc(NC(=O)c2ccc(NS(=O)(=O)c3cc(C(C)(C)C)cc(C)c3C)cc2)cc1,67.5*,.,0.9,0.4,-3.5,-1.0
C=C1C(=O)O[C@H]2C[C@H]1[C@@H](OC(C)=O)C/C(C)=C/CC/C(C)=C\CC[C@]2(C)O,111.3*,80.8*,48.1*,-20.0,71.1,.
OC(c1cc(-c2cccc(Cl)c2)nc2ccccc12)C1CCCCN1 (stereo not drawn),6.1,-22.2,-36.8,-8.6,90.0*,8.8
Nc1nc(F)nc2c1ncn2[C@@H]1O[C@H](CO)[C@@H](O)[C@@H]1O,59.8,62.4*,2.6,0.6,9.2,.
Cc1ccccc1CSCC(=O)N1CCN(c2ccccc2)CC1,12.3,-32.4,-2.2,1.0,11.3,1.9
CCOc1ccc(/C=C2\SC(=S)N(CCC(=O)N(CCO)c3ccccc3)C2=O)cc1,16.5,32.2,6.6,-5.1,-26.8,12.9
CC(C)NC(=O)Nc1cccc2c1O[C@@H](CN(C)C(=O)NC(C)C)[C@@H](C)CN([C@H](C)CO)C2=O,-2.5,.,.,.,.,.

# Screening results from PubChem.
